Earlier results in PubChem BioAssay AID977610.
Among all 3,600 compounds or so, about 3,600 (100%) were called active. No cut-off is given here; in the data, nearly all actives have Ki up to about 18000 µM. So high a share suggests a set chosen from earlier hits. The list shows a part of the results.

Experiment: PubChem AID 977610
Settings: PDB protein-ligand complexes, literature Ki

## O=C(CCc1ccc(-c2ccccc2)cc1)N[C@@H]1O[C@H](CO)[C@@H](O)[C@H](O)[C@H]1O
protein: Glycogen phosphorylase, muscle form, PDB entry 4mhs
  Ki: 5.14 µM (active)

## CC(C)c1ccc(CCC(=O)N[C@@H]2O[C@H](CO)[C@@H](O)[C@H](O)[C@H]2O)cc1
protein: Glycogen phosphorylase, muscle form, PDB entry 4mic
  Ki: 4.98 µM (active)

## Cc1ccc(C(=O)NC(=O)N[C@@H]2O[C@H](CO)[C@@H](O)[C@H](O)[C@H]2O)cc1
protein: Oryctolagus cuniculus Glycogen Phosphorylase, PDB entry 2qlm
  Ki: 2.3 µM (active)

## CC(C)c1ccc(C[C@@H](C)C(=O)N[C@@H]2O[C@H](CO)[C@@H](O)[C@H](O)[C@H]2O)cc1
protein: Glycogen phosphorylase, muscle form, PDB entry 4mi3
  Ki: 75.3 µM (active)

## CC[B]O
protein: pure Acyl-homoserine lactone acylase PvdQ, PDB entry 4wks
  Ki: 2000 µM (active)

## Cc1nn(C)cc1-c1ccn[nH]1
protein: Catechol O-methyltransferase COMT, PDB entry 4p58
  Ki: 25 µM (active)

## CC(C)S[C@@H]1O[C@H](CO)[C@H](O)[C@H](O)[C@H]1O
protein: Putative lipoprotein BT2192, PDB entry 4oue
  Ki: 500 µM (active)

## NCC1CCC(C(=O)N[C@@H](Cc2ccccc2)c2nc(-c3ccc4c(N)n[nH]c4c3)c(Cl)[nH]2)CC1 (some centres not stated)
protein: Coagulation factor XI FXIa, PDB entry 4ty7
  Ki: 0.0003 µM (active)

## NCC1CCC(C(=O)N[C@@H](Cc2ccccc2)c2ncc(-c3ccc(C(N)=O)cc3)[nH]2)CC1 (some centres not stated)
protein: Coagulation factor XI FXIa, PDB entry 4ty6
  Ki: 0.03 µM (active)

## N#CCC(=O)N1CCC[C@@H](n2[nH]nc3cnc4nccc4c32)C1
protein: Tyrosine-protein kinase JAK1, PDB entry 4i5c
  Ki: 0.0015 µM (active)

## O=C(O)C(=O)Nc1ccc(C[C@@H](c2nc3ccccc3o2)S(=O)(=O)Nc2ccc(F)cc2)cc1
protein: Tyrosine-protein phosphatase non-receptor type 1, PDB entry 4i8n
  Ki: 35 µM (active)

## O=c1[nH]c(=O)n([C@@H]2O[C@H](CO)[C@@H](O)[C@H](O)[C@H]2O)cc1I
protein: Glycogen phosphorylase, muscle form, PDB entry 3t3h
  Ki: 1.94 µM (active)

## O=c1[nH]c(=O)n([C@@H]2O[C@H](CO)[C@@H](O)[C@H](O)[C@H]2O)cc1Cl
protein: Glycogen phosphorylase, muscle form, PDB entry 3t3e
  Ki: 1.02 µM (active)

## O=c1[nH]c(=O)n([C@@H]2O[C@H](CO)[C@@H](O)[C@H](O)[C@H]2O)cc1C(F)(F)F
protein: Glycogen phosphorylase, muscle form, PDB entry 3t3i
  Ki: 17 µM (active)

## O=c1[nH]c(=O)n([C@@H]2O[C@H](CO)[C@@H](O)[C@H](O)[C@H]2O)cc1Br
protein: Glycogen phosphorylase, muscle form, PDB entry 3t3g
  Ki: 3.27 µM (active)

## OC[C@@H]1[C@@H](O)[C@H](O)[C@@H](O)[C@@H]1NCC1CCCCC1
protein: Raucaffricine Glucosidase, PDB entry 3zj6
  Ki: 0.22 µM (active)

## COCCCC[C@@H](NOCCN)c1ccc(C(F)(F)F)cc1
protein: Transporter(delta13 mutant), PDB entry 4mm9
  Ki: 2.07 µM (active)

## O=[N+]([O-])c1ccccc1S[C@@H]1O[C@H](CO)[C@H](O)[C@H](O)[C@H]1O
protein: Putative lipoprotein BT2192, PDB entry 4ozo
  Ki: 147 µM (active)

## COc1cc2c(c(OC)c1)[C@@H]1[C@H]3CCC[C@@H](C(=O)N1CC2)N3C(=O)C(=O)c1cc(OC)c(OC)c(OC)c1
protein: Peptidyl-prolyl cis-trans isomerase FKBP5 (A19T mutation), PDB entry 4jfi
  Ki: 18.1 µM (active)

## COc1cc(Cc2cnc(N)nc2N)cc(/C=C/C(=O)N2N=Cc3ccccc3[C@@H]2C(C)C)c1OC
protein: Dihydrofolate reductase, PDB entry 4ele
  Ki: 0.0132 µM (active)

## COc1cc(Cc2cnc(N)nc2N)cc(/C=C/C(=O)N2NCc3ccccc3[C@H]2CC(C)C)c1OC
protein: Dihydrofolate reductase, PDB entry 4elh
  Ki: 0.0082 µM (active)

## COc1cc(Cc2cnc(N)nc2N)cc(/C=C/C(=O)N2NCc3ccccc3[C@@H]2c2ccccc2)c1OC
protein: Dihydrofolate reductase, PDB entry 4elb
  Ki: 0.005 µM (active)

## COc1cc(Cc2cnc(N)nc2N)cc(/C=C/C(=O)N2NCc3ccccc3[C@@H]2CC(C)C)c1OC
protein: Dihydrofolate reductase, PDB entry 4elg
  Ki: 0.0069 µM (active)

## COc1cc(Cc2cnc(N)nc2N)cc(/C=C/C(=O)N2NCc3ccccc3[C@@H]2CCC(F)(F)F)c1OC
protein: Dihydrofolate reductase, PDB entry 4elf
  Ki: 0.0094 µM (active)

## CCCCCCCCCCCCCB(O)O
protein: Acyl-homoserine lactone acylase PvdQ subunit beta, PDB entry 4m1j
  Ki: 0.0002 µM (active)

## Cc1cc(N)ccc1O
protein: PDE10A2, PDB entry 4llp
  Ki: 16 µM (active)

## O=C(O)c1ccccc1C(=O)NCc1c(Cl)cccc1Sc1ccc(Cl)cc1Cl
protein: Dehydrosqualene synthase, PDB entry 3tfp
  Ki: 0.34 µM (active)
